Bioassay records deposited in PubChem by National Center for Advancing Translational Sciences (NCATS).
Hits are enriched below; roughly 19% of the tested compounds scored in any of these assays.
DT40 TDP1 no CPT = qHTS for Inhibitors of human tyrosyl-DNA phosphodiesterase 1 (TDP1): qHTS in cells in absence of CPT | DT40 Tdp1-/- hTDP1 cells, no CPT, ATP luminescence, 48 h | Potency, µM (titrated, usually from 46.2 µM), inactives show at the top dose activity change, negative = growth inhibition, most hits filed as inhibitors | 420,000 compounds, 15% hits | AID 686978, 2013; note: potency is the fitted concentration of half-maximal effect; nearly all actives have a fitted effect of over 55% in size
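Readout: luminescence from CellTiter-Glo after 30 min in the dark at RT. Cells: DT40 Tdp1-/- with stable hTDP1, 400/well. Exposure: compounds alone, ≥48 hr, 37 °C.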
IL-1B inflam inh = qHTS for Inhibitors of Inflammasome Signaling: IL-1-beta AlphaLISA Primary Screen | activity change, % at 57.5 µM | 360,000 compounds, 4.7% hits | AID 743279, 2014 | THP-1 LPS/ATP IL-1B secretion, AlphaLISA, 16 h; hits give low values; in the data active = activity change below about -50%; inconclusive = mostly about -30% to -49%
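Secreted IL-1B measured by AlphaLISA bead assay after 16 h compound exposure of THP-1 cells; compounds (final up to 57.5 uM) added 1 h before LPS (250 ng/mL) and ATP (1.25 mM) stimulation; lower signal means less secretion.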
TDP1 cell CPT = qHTS for Inhibitors of human tyrosyl-DNA phosphodiesterase 1 (TDP1): qHTS in cells in presence of CPT; Potency, µM (highest dose often 46.2 µM), for inactives: top-dose activity change, negative = growth inhibition, actives largely listed as inhibitors; chicken DT40 Tdp1-/-;hTDP1 cells + 20 nM CPT, ATP luminescence, 48 h; 420,000 compounds, 12% hits; AID 686979, 2013; note: potency is the fitted concentration of half-maximal effect; nearly all actives have a fitted effect of over 55% in size
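Chicken DT40 Tdp1-/- cells stably complemented with human TDP1 were seeded at 400 cells/well in medium containing 20 nM camptothecin, exposed to pin-transferred compounds, and grown at 37 °C for at least 48 hr. Viability was read as ATP luminescence.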
HT1080 IDH1KD tx = qHTS for induction of synthetic lethality in tumor cells producing 2HG: qHTS for the HT-1080-IDH1KD cell line; HT-1080 IDH1 knockdown viability, ATP luminescence, 48 h; Potency, µM (highest dose often 46.1 µM), for inactives: top-dose activity, negative = toxicity, usual class: cytotoxic; 360,000 compounds, 2% hits; AID 686971, 2013;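 note: potency is the fitted concentration of half-maximal effect; 0% = DMSO wells and -100% = cell-free medium wells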
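Cytotoxicity counter-line: IDH1KD HT-1080, 48 h, CellTiter-Glo. Curves classed by r2, magnitude and activity.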
HT1080NT lethal = qHTS for induction of synthetic lethality in tumor cells producing 2HG: qHTS for the HT-1080-NT fibrosarcoma cell line. HT-1080-NT fibrosarcoma viability, CellTiter-Glo ATP luminescence, 48 h. Potency, µM (highest dose often 46.1 µM), for the others: at the highest dose activity, negative = less viability, hits mostly cytotoxic. 360,000 compounds, 1.6% hits;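 note: NT is the 2HG producing partner of a matched IDH1 knockdown line; potency is the fitted concentration of half-maximal effect; 0% = DMSO-treated cells and -100% = media-only wells without cells; nearly all actives have a fitted effect of over 55% in size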
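A 48-hour cytotoxicity screen used HT-1080-NT cells plated 2 hours before compound delivery. ATP-based CellTiter-Glo luminescence measured viability, normalized to DMSO and no-cell controls.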
* = called active by the depositor; i = inactive; ? = inconclusive; . = no result given; ! = not active in a repeat; [ ] = remark or other dose. Unless noted, calls come from the whole dose curve; as a rule, active = well fitted curve in the direction sought with a large enough effect; inconclusive = small, poorly fitted or top-dose-only effect, or another doubt; inactive = no such curve, though single readings can be large; an effect the other way counts as inactive or inconclusive. Unless noted, % is set by controls: 0 for no effect and ±100 for the full control effect.

SMILES | DT40 TDP1 no CPT | IL-1B inflam inh | TDP1 cell CPT | HT1080 IDH1KD tx | HT1080NT lethal
Cc1cccc(OCc2nc(-c3cccnc3)no2)c1 | -21% | 0 | -3% | 12% | 15%
CCCc1cc(=O)[nH]c(SCc2nc3ccc([N+](=O)[O-])cc3[nH]2)n1 | ? | 36 | ? | 15µM* | 9.2µM*
Cc1ccc(NC(=O)CSc2nc3ccccc3c(=O)n2CCCC(=O)NCCCN2CCOCC2)cc1 | -10% | ? | -1% | -16% | -9%
O=C(O)c1cccc(S(=O)(=O)Nc2ccc([N+](=O)[O-])cc2O)c1 | -15% | 7 | 1% | 6% | -1%
Cc1ccccc1Cc1c(C)nc2nc(SCC(=O)NCCc3ccc(Cl)cc3)nn2c1C | ? | . | 16µM* | . | .
Cc1ccc2[nH]c3c(=O)n(CC(=O)NCCCN4CCN(c5ccc(F)cc5)CC4)ncc3c2c1 | 16µM*! | ? | ? | 5% | 6%
CC(=O)Nc1ccc(NS(=O)(=O)c2cc(-c3cnc(C4CC4)o3)ccc2C)cc1 | 2.3µM* | 41 | 2.9µM* | -6% | -4%
CC1(C(=O)NS(=O)(=O)c2cccs2)CCN1C(=O)CC1CCCC1 (stereo not drawn) | 7% | 27 | 3% | ? | 12%
Cc1cc(-c2ccc(S(=O)(=O)NCc3ccc(F)cc3)cc2)on1 | -10% | -4 | ? | -3% | -1%
COc1cccc(CNc2cnc3ccccc3c2)c1O | 16µM* | -54* | 12µM* | 6%[9.24 µM] | ?
CCN(c1ccccc1)S(=O)(=O)c1cc(NC(=O)CSc2n[nH]c(=O)[nH]c2=O)ccc1Cl | -8% | -13 | -9% | -1% | -2%
CCCCS(=O)(=O)c1oc(-c2cccs2)nc1S(=O)(=O)c1ccc(F)cc1 | 0.58µM* | . | 0.82µM* | . | .
C[C@@H]1CN([C@H](C)CO)C(=O)CCCn2nncc2CO[C@H]1CN(C)S(=O)(=O)c1ccc(Oc2ccccc2)cc1 | ? | 18 | -20% | -10% | -6%
O=C(Cc1ccccc1)NN=Cc1ccccc1 | -21% | -10 | -13% | 12% | 19%
COc1cccc(NC(=O)CCC(=O)Nc2ccc3nc(N4CCOCC4)cc(C)c3c2)c1 | 15µM* | -3 | ? | 1% | 7%
CCOC(=O)CC1COCCN1Cc1cn(C)nc1-c1ccccc1F (stereo not drawn) | -15% | 15 | -2% | 3% | 13%
CC(=O)c1cccc(NS(=O)(=O)c2cc(OCC(N)=O)c(C)cc2Cl)c1 | -12% | 74 | -15% | -9% | 3%
COc1cccc(N/C=C(\C#N)c2ccc(OCCCF)cc2)c1 | ? | -52* | 18µM* | 13% | 3%
COc1ccc(C2=C(Nc3ccc(F)cc3)c3ccccc3C2=O)cc1 | ? | -20 | ? | -20% | -13%
N#Cc1ccsc1NC(=O)CN1CCN(Cc2ccccc2)CC1 | -20% | 8 | -3% | -1% | -1%
Nn1c(SCC(=O)NCC2CCCO2)nnc1-c1ccc(OC(F)F)cc1 (stereo not drawn) | 0% | -1 | -8% | 3% | -4%
O=[N+]([O-])c1ccc2nc(CN3CCCCC3)[nH]c2c1 | 3% | 2 | -2% | 0% | -5%
O=C(/C=C/c1cccc([N+](=O)[O-])c1)Nc1cccc(NC(=O)c2ccco2)c1 | 16µM* | -95* | ? | -2% | 0%
Cc1ccc(S(=O)(=O)N(C)[C@H]2C[C@H]3c4[nH]c5ccccc5c4CCN3C[C@H]2[C@H](C)O)cc1 | ? | -7 | 21µM* | -25% | -27%
COc1ccc(CNC2CC(C)N(C)CC2C)cc1OC (stereo not drawn) | 4% | 9 | -1% | 1% | 1%
